Assay outcomes deposited in PubChem BioAssay by several laboratories.
PKA-R2B act: activators of PKA-R2B holoenzyme, primary screen, biochemical, fluorescence polarization, Cy5-IP20, human; PKA-R2B holoenzyme dissociation; R2B truncated from residue 108, S112A mutant; 0% DMSO only, 100% 113 µM cGMP; activation, % at 11.4 µM; 0.079% of 340,000 active; cAMP-dependent protein kinase catalytic subunit beta (Homo sapiens) + cAMP-dependent …;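 active = activation above a cutoff set at the mean over all compounds plus 3 SD, cut at about 18% in these data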;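 note: higher means more holoenzyme dissociation and a rise in polarization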
Target sequence (P31323 whole entry, looked up, other chains not shown, the tested form may be a part): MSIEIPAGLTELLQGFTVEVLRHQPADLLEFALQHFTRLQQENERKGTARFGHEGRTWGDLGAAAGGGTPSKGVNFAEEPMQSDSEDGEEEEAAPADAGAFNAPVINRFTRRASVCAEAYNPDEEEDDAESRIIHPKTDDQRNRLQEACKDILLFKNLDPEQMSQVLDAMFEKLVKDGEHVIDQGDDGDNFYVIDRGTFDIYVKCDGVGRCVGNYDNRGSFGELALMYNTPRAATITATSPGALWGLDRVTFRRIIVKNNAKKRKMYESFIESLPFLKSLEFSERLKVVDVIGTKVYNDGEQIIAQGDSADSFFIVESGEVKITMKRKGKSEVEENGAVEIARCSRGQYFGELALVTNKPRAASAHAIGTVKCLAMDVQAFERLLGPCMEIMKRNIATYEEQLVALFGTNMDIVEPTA
TMEM16A act: TMEM16A chloride channel activators or potentiators, primary screen, cell-based, HTS | 0.3% of 340,000 active | Anoctamin-1 (Mus musculus), Q8BHY3 | HEK293 TMEM16A/YFP-H148Q/I152L, iodide quench fluorescence; active compounds read low | B-score at 10 µM;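 active = fluorescence-ratio B-score plate-corrected deviation score at least 3 library SD below zero, with starting fluorescence score within 5 deviations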;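 note: channel opened by trigger with iodide after compound preincubation; score built on the fluorescence ratio of max minus min over baseline; more negative score means more quench and so TMEM16A activation or potentiation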
TMEM16A inh: TMEM16A chloride channel inhibitors, primary screen, cell-based, HTS; Anoctamin-1 (Mus musculus), Q8BHY3; HEK293 TMEM16A/YFP iodide influx fluorescence, ionomycin; 1.2% of 310,000 active; normalized B-score (activity score, 25-100; higher = stronger inhibition) at 10 µM; AID 588511, 2011;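 active = ratio plate-corrected score three or more library SD toward inhibition, starting fluorescence score within five deviations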;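 note: score derived from kinetic fluorescence span divided by baseline fluorescence per well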
CHT allo act: CHT positive allosteric modulators, primary screen, cell-based, membrane potential dye, choline EC20 | High affinity choline transporter 1 (Homo sapiens), Q9GZV3 | CHT-expressing cells; active compounds read high; LV-AA mutant CHT in HEK293 cells | B-score at 10 µM | 0.49% of 310,000 active;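 active = initial fluorescence not abnormally high and integrated response B-score, plate-corrected, over 3 SD above library mean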
PKA-R1A act: activators of PKA-R1A holoenzyme, primary screen, biochemical, fluorescence polarization, Cy5-IP20, bovine R1A, mouse PKAc | cAMP-dependent protein kinase type I-alpha regulatory subunit (Bos taurus) + … | 0.083% of 340,000 active | PKA-R1A dissociation; scaled: DMSO 0%, 113 µM cGMP 100% | activation, % at 11.4 µM | AID 504707, 2011;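 active = percent activation above the mean of all tested compounds plus 3 SD, cut at about 19% in these data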;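 note: higher means more PKAc released from R1A so a rise in polarization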
CHT inh: inhibitors of human choline transporter CHT | B-score at 10 µM | AID 488975, 2010 | High affinity choline transporter 1 (Homo sapiens), Q9GZV3 | CHT-expressing cells, membrane potential dye, choline response; active compounds read low | 0.86% of 310,000 active;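 active = B-score over 3 SD under the library average, and starting fluorescence ratio not unusually high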;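 note: choline stimulus applied at its EC90 after an EC20 pre-addition; B-score computed on integrated fluorescence ratio after choline addition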
CHT inh conf: CHT inhibitors, confirmation, cell-based, membrane potential dye, duplicate. shares compounds with CHT inh. CHT-expressing cells, choline membrane potential dye; LV-to-AA substituted CHT, HEK293 cells. CHT activity remaining % of control (active compounds read low), % at 10 µM. 70% of 2,400 active. AID 493221, 2011;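 active = choline transporter activity left, mean of duplicates at 10 µM, below buffer-only control mean minus 3 SD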;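 note: depolarization triggered by choline at its EC90 following an EC20 pre-addition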
HEK293 MPD ctr: membrane potential effects in parental HEK293, counter-screen for CHT inhibitor project, cell-based, membrane potential dye | shares compounds with CHT inh | choline response; active = decrease or increase beyond buffer ±3SD | membrane potential ratio readout (active if shifted either direction beyond buffer ±3SD; no single direction) at 10 µM | 4% of 2,400 active | AID 493222, 2011;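 note: parental cells lack the transporter so any hit is non-specific; ratio is peak minus trough fluorescence over baseline after EC90 choline challenge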
A number is an active result; n = inactive; x = no result given; ! = not confirmed by another sample. Only some compounds are listed: those with a hit (about 2.5% of all), similar ones and a draw of the others.

SMILES	PKA-R2B act	TMEM16A act	TMEM16A inh	CHT allo act	PKA-R1A act	CHT inh	CHT inh conf	HEK293 MPD ctr
O=C(Cn1nc(-c2ccccc2)ccc1=O)NCc1ccc(F)cc1	n	n	n	n	n	-6.26	48.5%	n
Clc1ccc(-c2csc(Nc3ccccc3)[n+]2Cc2ccco2)c(Cl)c1	n	n	x	x	n	x	x	x
Cc1ccc(N(CC(=O)Nc2c(C)n(C)n(-c3ccccc3)c2=O)S(C)(=O)=O)c(C)c1	n	n	n	n	n	n	x	x
Cc1cc(C(=O)N/N=C/c2ccc3c(c2)OCO3)c(C)o1	n	n	n	n	n	-7.1	n	n
O=C(COc1ccc(S(=O)(=O)NC2CCCCC2)cc1)NC1CC1	n	n	n	n	n	n	x	x
CCOC(=O)CC1=C(C(=O)OCC)C(c2cccs2)C(C#N)=C(N)O1 (centres undefined)	n	n	n	n	n	-5.31	n	n
CC(C)(C)c1cc(C(=O)N/N=C/c2ccc(F)cc2)n(-c2ccccc2)n1	n	n	n	n	n	-5.1	68%	n
CN(CC(=O)Nc1ccc(F)cc1)C(=O)COC(=O)c1ccc(-c2ccccc2)cc1	n	n	n	n	n	n	x	x
Cc1nn(C)c2ncc(C(N)=O)c(Oc3cccnc3)c12	n	n	n	n	n	n	x	x
Clc1ccc(OCCn2c(-c3ccco3)nc3ccccc32)cc1	n	n	n	n	n	n	x	x
CN1OC[C@@H]2CN(C(=O)CCc3ccccc3)[C@H](c3cccc(Oc4ccccc4)c3)C[C@@H]21	n	x	x	x	n	x	x	x
O=C(Nc1ccc([N+](=O)[O-])cc1)NN1CCCCCC1	n	n	x	x	n	x	x	x
C=CCN(CC=C)S(=O)(=O)c1ccc2nc(NC(=O)C3CCCO3)sc2c1 (centres undefined)	n	n	n	n	n	-5	58%	n
CCc1ccc(NC(=O)CSc2nc3ncc(Br)cc3[nH]2)cc1	n	n	n	n	n	n	x	x
CCOC(=O)c1ccc(NC(=O)Nc2ccc(Cl)cn2)cc1	n	n	n	n	n	n	x	x
Cc1ccc[n+](CC(=O)c2ccc(Br)cc2)c1	n	n	n	n	n	-10	4.2%	n
Cc1ccc(S(=O)(=O)N2CCC(=O)N(CCOCc3ccc(F)cc3)CC2)cc1	n	n	n	n	n	-5.9	54%	n
COc1ccccc1OCc1ccc(C(=O)N2N=C(C(F)F)CC2(O)C(F)F)o1 (centres undefined)	n	n	n	n	n	-5.2	n	n
COC(=O)c1nc2ccc(N3CCOCC3)cc2c(C)c1C(=O)OC	n	n	n	n	n	-5.7	n	n
CN(c1ccc(O)cc1)c1nc(-c2cccs2)cs1	n	n	25	n	n	-5.1	70%	n
CCn1c(=O)cc(SCC(=O)NCc2ccc(C)o2)c2ccccc21	n	n	n	n	n	-5.08	n	n
CC1=CC(=O)c2ccccc2C1=O	n	n	n	n	n	n	x	x
COc1ccc(C(CCN2CCCC2)c2c(OC)cc(OC)c3c(-c4ccccc4)cc(=O)oc23)cc1 (centres undefined)	n	n	n	n	n	-5.18	51.3%	n
Cc1ccc(-c2nc(CN(C)Cc3ccc4nccnc4c3)c(C)o2)s1	n	n	n	n	n	-5.2	n	n
CCC(=O)c1ccc(OCC(=O)N2CCN(c3ncccn3)CC2)cc1	n	n	n	n	n	n	x	x
SMILES	PKA-R2B act	TMEM16A act	TMEM16A inh	CHT allo act	PKA-R1A act	CHT inh	CHT inh conf	HEK293 MPD ctr
CN1CCN(c2ccc(S(=O)(=O)N3CCCCC3)cc2NC(=O)CSCc2ccccc2)CC1	n	n	n	n	n	-6.8	48%	n
CC(C)Cn1c(=O)c2c(nc3n2CCCN3CCc2ccccc2)n(C)c1=O	n	n	25	n	n	-5.4	62%	n
O=C(Cn1nc(C(F)(F)F)c2c1CCCC2)NC1CCCC1	n	n	n	n	n	-5.8	52%	n
CCN1CCN(C(=O)c2ccc3nc(-c4ccccc4)c(-c4ccccc4)nc3c2)CC1	n	n	n	n	n	-7.02	22.0%	n
c1ccc(CN2CCN(c3nc(N4CCOCC4)c4ccccc4n3)CC2)cc1	n	n	n	n	n	n	x	x
O=C(CSc1nnc(Cc2ccsc2)o1)c1ccccc1	x	n	n	n	x	-5.2	70%	n
C[C@@H]1CN([C@H](C)CO)C(=O)c2cc(Br)cnc2O[C@H]1CN(C)Cc1cccnc1	n	x	x	x	n	x	x	x
CC(=O)Nc1ccc(C(=O)OCc2ccc(Cl)cc2)cc1	n	n	n	n	n	n	x	x
COc1cc(S(=O)(=O)N2CCN(C(=O)c3ccco3)CC2)ccc1Cl	n	n	n	n	n	n	x	x
OCC1OC(n2cnc3c(NC4CCCCC4)ncnc32)C(O)C1O (centres undefined)	n	n	n	n	n	-5.5	41%	n
CCCCCN(C(=O)CCC(=O)OCC(=O)Nc1cccc(CC)c1)c1c(N)n(CCCC)c(=O)[nH]c1=O	n	n	n	n	n	n	x	x
Nc1ncnc2c1ncn2C1OC(C(=O)NC2CC2)C(O)C1O (centres undefined)	n	n	n	n	n	-5.1	44%	n
O=C(Nc1ccc(S(=O)(=O)N2CCOCC2)cc1)c1ccc(Cl)cc1Cl	n	n	n	n	n	-6.4	43%	n
Cc1ccc(S(=O)(=O)CCC(=O)OCCOc2ccc(Br)cc2)cc1	n	x	x	x	n	x	x	x
Cc1c(O)ccc(/C(Cc2ccc3ccccc3n2)=N\N)c1O	n	n	n	n	n	-5.9	56%	n
CC(NC(=O)c1cccc(S(=O)(=O)N2CCN(C)CC2)c1)C1CC2CCC1C2 (centres undefined)	n	n	n	n	n	-5.4	23%	n
O=c1cc(-c2cccc([N+](=O)[O-])c2)[nH][nH]1	n	n	n	n	n	n	x	x
COc1cc(/C=C/C(=O)OCC(=O)c2c(N)n(C)c(=O)n(C)c2=O)ccc1OC(F)F	n	n	n	n	n	n	x	x
